# Data taken from PubChem BioAssay AID1645860 (Buhrlage Lab, Dana-Farber Cancer Institute and Novartis …, 2021).
# Hit rate of the full screen: of about 47,000 compounds, about 2,500 (5.3%) were called active. The sample holds actives, similar compounds and a random draw of the others, so the mix is not that of the screen. Rule as the data show it: active = inhibition above about 30%; inactive = the rest.
# Molecular target: Ubiquitin carboxyl-terminal hydrolase 30 (Homo sapiens) (UniProt Q70CQ3)
# Sequence (Q70CQ3 whole entry, looked up): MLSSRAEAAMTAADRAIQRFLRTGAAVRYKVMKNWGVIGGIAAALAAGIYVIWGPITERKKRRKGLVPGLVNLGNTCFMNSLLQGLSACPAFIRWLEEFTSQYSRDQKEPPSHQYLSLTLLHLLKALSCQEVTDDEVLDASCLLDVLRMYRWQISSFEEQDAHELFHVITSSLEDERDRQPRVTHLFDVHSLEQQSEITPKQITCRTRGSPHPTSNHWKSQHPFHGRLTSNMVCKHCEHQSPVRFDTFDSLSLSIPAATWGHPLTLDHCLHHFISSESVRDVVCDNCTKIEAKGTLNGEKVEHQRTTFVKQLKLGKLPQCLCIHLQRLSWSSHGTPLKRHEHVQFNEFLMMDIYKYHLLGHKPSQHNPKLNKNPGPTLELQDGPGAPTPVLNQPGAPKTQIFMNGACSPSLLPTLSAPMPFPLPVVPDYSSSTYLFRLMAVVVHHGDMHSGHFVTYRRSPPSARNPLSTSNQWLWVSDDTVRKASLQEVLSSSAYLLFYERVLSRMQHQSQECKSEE
# Assay: blocks human USP30 ubiquitin-rhodamine cleavage (AID 1645860)
# Conditions: purified USP30, Ub-rhodamine cleavage fluorescence; at 25 µM; active compounds read high
row,SMILES,inhibition
1,COc1ccc(OCC(=O)Nc2noc(-c3ccccc3)n2)cc1,24.4% (inactive)
2,O=S(=O)(c1ccc(Cl)c(-c2nnc(-c3ccccc3)o2)c1)N1CCOCC1,8.47% (inactive)
3,CC1CCN(S(=O)(=O)N2CCCC(C(=O)Nc3cc(F)ccc3F)C2)CC1 (stereo not given),18.2% (inactive)
4,Cc1ccc(S(=O)(=O)NC2=NC(c3ccccc3)c3cc(Cl)ccc3N2)cc1 (stereo not given),43.7% (active)
5,N#Cc1ccc(-c2cccc(C(F)(F)F)c2)n(Cc2c(F)cccc2Cl)c1=O,17.6% (inactive)
6,COc1ccc(CCNC(=O)Cn2c(=O)n(CC3CCC(C(=O)NC4CCCC4)CC3)c(=O)c3ccccc32)cc1OC (stereo not given),16.9% (inactive)
7,Cc1ccc(N2CCn3c(nc4ccccc43)C2)cc1NS(C)(=O)=O,-304% (inactive)
8,COc1ccccc1CCNC(=O)c1cccc(N2C(=O)C(C)(C)CS2(=O)=O)c1,-7.58% (inactive)
9,CNC(=O)c1cc(-c2ccccc2)c(N2CCOCC2)s1,-0.0877% (inactive)
10,CCC(C(=O)Nc1ccc(-c2cn3cccnc3n2)cc1)c1ccccc1 (stereo not given),-89.6% (inactive)
11,N#Cc1ccccc1Cn1c(=O)n(CCCC(=O)NCc2ccc(F)cc2)c(=O)c2ccccc21,20.9% (inactive)
12,Cc1nnc(OCC(=O)Nc2ccc(OC(F)(F)F)cc2)c2ccccc12,64.8% (active)
13,Cc1c(OCc2ccccc2)noc1C1CCN(CC(N)=O)CC1,6.2% (inactive)
14,O=C(C1CCCCC1)N1CCN(c2ncnc3c2nnn3Cc2ccccc2)CC1,43.1% (active)
15,CNc1nc2c(c(=O)n1C)CN(S(=O)(=O)c1ccccc1)CC2,11.5% (inactive)
16,CCN1CCCCC12Cc1ccccc1CN(S(C)(=O)=O)C2 (stereo not given),1.88% (inactive)
17,COc1ccc(C(=O)CSc2nnc(CC(=O)Nc3ccc(C)cc3)n2C)cc1OC,9.07% (inactive)
18,Cc1ccc(N(C)C(=O)C2CCC(=O)N2S(=O)(=O)c2ccccc2)cc1 (stereo not given),20.6% (inactive)
19,O=C(c1ccccc1)c1ccc(NC2CCCc3ccccc32)c([N+](=O)[O-])c1 (stereo not given),-121% (inactive)
20,Cc1ccc(-n2cc(-c3noc(C(=O)Nc4ccc(F)cc4C)n3)nn2)cc1,36.9% (active)
21,COc1ccc(C(NC(=O)CN(C)Cc2ccc3c(c2)OCO3)c2ccccc2)cc1 (stereo not given),42% (active)
22,Cc1ccc(NC(=O)Cn2c(N3CCCC3)nc(C)cc2=O)cc1,18.2% (inactive)
23,CCN1CCN(c2ccc(NC(=O)c3cccc(C)c3)cn2)C1=O,-23.3% (inactive)
24,CC(C)(C)CC(=O)N1CCN(c2ccc(N3CCCC3)nn2)CC1,-15.1% (inactive)
25,O=C(Cc1ccccc1)N1CCN(c2ccc(N3CCCC3)nn2)CC1,-15.8% (inactive)
